Results taken from the supplement of paper PMC11026393.

Tested on: H1299
Experiment: difference in mean normalized H2B-mRuby nuclear fluorescence intensity relative to DMSO control (normalized intensity difference (DMSO = 0)); higher = stronger increase in transgene reporter fluorescence
Details: 24 h
Procedure: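 Cancer cell lines stably expressing H2B-mRuby2 from a lentiviral PGK promoter were treated with each drug for 24 h and imaged on a Leica DMI8 (ex 541-551 / em 565-605 nm). Nuclei were segmented in CellProfiler. The value is the difference in mean per-nucleus normalized H2B-mRuby intensity versus DMSO-treated cells (about 3 repeats x 4 fields). Doxorubicin is itself fluorescent. Dasatinib is in nM.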

| SMILES | difference (concentration: 0.1) | difference (concentration: 0.5) | difference (concentration: 1) | difference (concentration: 5) | difference (concentration: 10) | difference (concentration: 25) | difference (concentration: 100) | difference (concentration: 500) |
| --- | --- | --- | --- | --- | --- | --- | --- | --- |
| Cc1sc2c(c1C)C(c1ccc(Cl)cc1)=N[C@@H](CC(=O)OC(C)(C)C)c1nnc(C)n1-2 (concentration unit: uM) | 0.176 | 0.367 | 0.441 | 0.532 | 0.625 | – | – | – |
| CN[C@@H]1C[C@H]2O[C@@](C)([C@@H]1OC)n1c3ccccc3c3c4c(c5c6ccccc6n2c5c31)C(=O)NC4 (concentration unit: nM) | – | – | – | -0.113 | -0.185 | -0.17 | 0.0873 | 0.138 |
